According to PubChem BioAssay (Tox21):
Where “and” joins values, the source holds several entries; their conditions need not be identical. Equal values may be shown once. Results filed as inconclusive are left out. Where a structure was tested more than once in an assay, its records may differ in their call. Calls of active or inactive are those of the source. Calls follow the shape of the dose curve; as a rule, active = well fitted inhibition curve with a large enough effect in the repeat runs; inconclusive = weak or mixed curves; inactive = no such curve, though single readings can be large or run the other way.

Molecular target: Cytochrome P450 2C9 (Homo sapiens) (UniProt P11712)
Sequence (P11712 whole entry, looked up): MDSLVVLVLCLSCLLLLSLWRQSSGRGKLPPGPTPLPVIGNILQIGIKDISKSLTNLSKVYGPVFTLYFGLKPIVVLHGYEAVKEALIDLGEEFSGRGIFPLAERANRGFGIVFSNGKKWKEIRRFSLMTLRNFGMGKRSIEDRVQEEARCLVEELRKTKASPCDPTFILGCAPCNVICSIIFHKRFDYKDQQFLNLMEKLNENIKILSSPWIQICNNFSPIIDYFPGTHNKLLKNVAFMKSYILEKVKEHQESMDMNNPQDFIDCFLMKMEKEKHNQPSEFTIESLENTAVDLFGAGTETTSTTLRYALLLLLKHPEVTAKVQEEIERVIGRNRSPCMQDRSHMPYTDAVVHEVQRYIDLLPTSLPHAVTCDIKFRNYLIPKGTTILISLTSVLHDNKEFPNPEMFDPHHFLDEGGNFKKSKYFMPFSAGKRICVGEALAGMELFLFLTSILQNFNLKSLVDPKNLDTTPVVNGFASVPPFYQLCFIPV
Assay: Cytochrome P450 Family 2 Subfamily C Member 9 (CYP2C9) small molecule antagonists: luciferase reporter qHTS assay (AID 1671198); also: nearly all actives have a fitted effect of over 50% in size
Details: P450-Glo CYP2C9 enzyme assay, luciferin luminescence; series mostly up to 115 µM; activity change, negative = inhibition: at the top concentration
Text: U.S. Tox21 Program National Center for Advancing Translational Sciences [NCATS] U.S. Environmental Protection Agency [EPA] National Institutes of Environmental Health Sciences [NIEHS] National Toxicology Program [NTP] U.S. Food and Drug Administration [FDA] Tox21 Assay Overview: Cytochrome P450 (CYP) enzymes are membrane-bound hemeproteins that play a key role in metabolism of drugs and xenobiotics. Evaluation of the effect of chemicals on CYP isozymes is useful to minimize the adverse drug reactions and toxicities in drug development process. Tox21 chemicals were tested for their effect on CYP enzyme activities by using P450-Glo (TM) screening systems (Promega Corporation, Madison, WI). These systems provide a luminescent method containing proluciferin substrates and are converted to luciferin products by CYP isozymes. The luciferin products formed are detected with a luciferin detection reagent, and the amount of light produced is proportional to CYP activity. P450-Glo (TM) CYP2C9 screening system (Catalog. No. V9790) was used to detect the compounds that interfere in CYP2C9 activity.
Tox21 Assay Protocol Summary: Two ul of enzyme-substrate mix was dispensed into medium binding white/solid 1536-well plates (Greiner Bio-One North America Inc., Monroe, NC) using a BioRaptr Flying Reagent Dispenser (FRD, Beckman Coulter, Brea, CA). […] The assay plates were incubated at room temperature for 10 min. Then 2 ul of NADPH regeneration solution was added to each well of the assay plates using an FRD and incubated at 37C for 1 h. The reaction was stopped by adding 4 ul of detection reagent using an FRD and after 20 min incubation at room temperature the luminescence signal was measured using a ViewLux plate reader (Perkin Elmer, Shelton, CT). Data were expressed as relative luminescence units.
% is scaled to controls: 0 for no effect and ±100 for the full control effect; potency is read from the fitted curve at half-maximal effect.

`CCCN(CCC)c1c([N+](=O)[O-])cc(C(F)(F)F)cc1[N+](=O)[O-]` was tested. Which Potency did it give?
The Potency was 22.4 µM (active).

For `C1CN2CCN1CC2`, which “activity change, negative = inhibition” value is on record?
The value was -8.57% (inactive).

Which “activity change, negative = inhibition” value does the source give for `CC(C)(Cl)Cl` here?
The value was -18.6% (inactive).

Which “activity change, negative = inhibition” value does the source give for `O=c1ccc(=O)[nH][nH]1` here?
The value was -1.97% (inactive).

`c1ccc(OP(Oc2ccccc2)Oc2ccccc2)cc1` was tested. Which “activity change, negative = inhibition” value did it give?
Its value is -17% (inactive).

For `CCC[CH2][Sn]([Cl])([Cl])[Cl]`, which “activity change, negative = inhibition” value is on record?
Its value is -1.02% (inactive).

Which “activity change, negative = inhibition” value does the source give for `O=c1[nH]c(=O)[nH]c(=O)[nH]1` here?
Its value is -5.29% (inactive).

How did the Potency turn out when `CCOP(=S)(OCC)Oc1cnc2ccccc2n1` was run?
Its Potency is “inactive and 1.12 µM (active)”.

With `O=c1n(Cl)c(=O)n(Cl)c(=O)n1Cl` as the compound, how does the “activity change, negative = inhibition” value read?
The value was -4.82% [at 53 µM] (inactive).

How did the “activity change, negative = inhibition” value turn out when `CC(C)(C)OOC(C)(C)C` was run?
The value was -7.3% (inactive).

`Cc1cccc([N+](=O)[O-])c1` was tested. Which Potency did it give?
The Potency was “inactive”.

How did the Potency turn out when `CCCCCOC(=O)c1ccccc1C(=O)OCCCCC` was run?
Its Potency is 28.2 µM (active) and 7.96 µM (active).

How did the Potency turn out when `Clc1ccc(Cl)cc1` was run?
Its Potency is “inactive”.

Which “activity change, negative = inhibition” value does the source give for `O=NN1CCCC1` here?
Its value is -5.48% (inactive).

Which Potency does the source give for `c1ccc(-c2ccccc2)cc1` here?
The Potency was “inactive”.

With `CC(C)C1(C)N=C(c2nc3ccccc3cc2C(=O)O)NC1=O` (stereo not given) as the compound, how does the Potency read?
The Potency was “inactive”.

For `CCCN(CCC)N=O`, which Potency is on record?
Its Potency is “inactive”.

How did the Potency turn out when `CCCCN(CCCC)SN(C)C(=O)Oc1cccc2c1OC(C)(C)C2` was run?
Its Potency is 40.6 µM (active) and 31.7 µM (active).

How did the Potency turn out when `CCN(CC)c1ccccc1` was run?
The Potency was “inactive and 71 µM (active)”.

`CN=C=S` was tested. Which “activity change, negative = inhibition” value did it give?
The value was -2.19% (inactive).

For `COc1ccc2c3c1O[C@H]1[C@@H](O)C=C[C@H]4[C@@H](C2)N(C)CC[C@@]341`, which Potency is on record?
The Potency was “inactive”.

With `O=S(=O)(c1ccc(Cl)cc1)c1cc(Cl)c(Cl)cc1Cl` as the compound, how does the Potency read?
The Potency was 28.3 µM (active).

For `CNC(=O)Oc1ccccc1OC(C)C`, which “activity change, negative = inhibition” value is on record?
The value was -12.9% (inactive).

Which “activity change, negative = inhibition” value does the source give for `Clc1ccccc1Cl` here?
Its value is -3.79% (inactive).

Which “activity change, negative = inhibition” value does the source give for `O=C(O)c1ccccn1` here?
The value was -18.8% (inactive).

With `CCOP(=S)(OCC)SCCSCC` as the compound, how does the Potency read?
Its Potency is 32.7 µM (active) and 15.1 µM (active).

`O=[N+]([O-])c1ccc(Oc2ccc(Cl)cc2Cl)cc1` was tested. Which Potency did it give?
The Potency was 28.4 µM (active) and 31.7 µM (active).

With `CCNc1nc(NC(C)C)nc(SC)n1` as the compound, how does the Potency read?
Its Potency is “inactive”.

For `CCC[N+](=O)[O-]`, which “activity change, negative = inhibition” value is on record?
Its value is -8.56% (inactive).

How did the Potency turn out when `CC(=O)C=C(C)C` was run?
Its Potency is “inactive”.

How did the “activity change, negative = inhibition” value turn out when `CC1C=[C-]C=C1.[C-]#[O+].[C-]#[O+].[C-]#[O+].[Mn]` was run?
Its value is -1.41% (inactive).

`CC(C)C#N` was tested. Which Potency did it give?
The Potency was “inactive”.

For `O=S(=O)(c1ccc(O)cc1)c1ccc(O)cc1`, which Potency is on record?
Its Potency is “inactive”.

With `Cc1cc(-c2cc(C)c(N)c(C)c2)cc(C)c1N` as the compound, how does the Potency read?
The Potency was 40 µM (active) and 22 µM (active).

For `Clc1cccc(Cl)c1Cl`, which “activity change, negative = inhibition” value is on record?
The value was -8.53% (inactive).

`CCNc1nc(NC(C)(C)C)nc(SC)n1` was tested. Which Potency did it give?
Its Potency is “inactive”.

Which Potency does the source give for `C1CC2OC2CC1C1CO1` (stereo not given) here?
Its Potency is “inactive”.

For `CC(Br)C(=O)O` (stereo not given), which Potency is on record?
Its Potency is 36 µM (active).

Which “activity change, negative = inhibition” value does the source give for `c1cc2c3c(cccc3c1)CC2` here?
Its value is -9.33% (inactive).

For `OCCN(CCO)CCO`, which Potency is on record?
The Potency was “inactive”.
